From article PMC4336329 (PLoS ONE, 2015)
Screen size: about 310,000 compounds; about 2,200 (0.71%) showed an effect of 50% or more. The effect is printed as a negative number. This excerpt belongs to a sample that is enriched for strong results.

Molecular target: human ether-à-go-go-related gene (hERG) potassium channel (human, UniProt Q12809)
Experiment: primary screen, population patch clamp on CHO cells stably expressing hERG; higher = less effect of the substance

Sequence of human ether-à-go-go-related gene (hERG) potassium channel (Q12809 whole entry, looked up): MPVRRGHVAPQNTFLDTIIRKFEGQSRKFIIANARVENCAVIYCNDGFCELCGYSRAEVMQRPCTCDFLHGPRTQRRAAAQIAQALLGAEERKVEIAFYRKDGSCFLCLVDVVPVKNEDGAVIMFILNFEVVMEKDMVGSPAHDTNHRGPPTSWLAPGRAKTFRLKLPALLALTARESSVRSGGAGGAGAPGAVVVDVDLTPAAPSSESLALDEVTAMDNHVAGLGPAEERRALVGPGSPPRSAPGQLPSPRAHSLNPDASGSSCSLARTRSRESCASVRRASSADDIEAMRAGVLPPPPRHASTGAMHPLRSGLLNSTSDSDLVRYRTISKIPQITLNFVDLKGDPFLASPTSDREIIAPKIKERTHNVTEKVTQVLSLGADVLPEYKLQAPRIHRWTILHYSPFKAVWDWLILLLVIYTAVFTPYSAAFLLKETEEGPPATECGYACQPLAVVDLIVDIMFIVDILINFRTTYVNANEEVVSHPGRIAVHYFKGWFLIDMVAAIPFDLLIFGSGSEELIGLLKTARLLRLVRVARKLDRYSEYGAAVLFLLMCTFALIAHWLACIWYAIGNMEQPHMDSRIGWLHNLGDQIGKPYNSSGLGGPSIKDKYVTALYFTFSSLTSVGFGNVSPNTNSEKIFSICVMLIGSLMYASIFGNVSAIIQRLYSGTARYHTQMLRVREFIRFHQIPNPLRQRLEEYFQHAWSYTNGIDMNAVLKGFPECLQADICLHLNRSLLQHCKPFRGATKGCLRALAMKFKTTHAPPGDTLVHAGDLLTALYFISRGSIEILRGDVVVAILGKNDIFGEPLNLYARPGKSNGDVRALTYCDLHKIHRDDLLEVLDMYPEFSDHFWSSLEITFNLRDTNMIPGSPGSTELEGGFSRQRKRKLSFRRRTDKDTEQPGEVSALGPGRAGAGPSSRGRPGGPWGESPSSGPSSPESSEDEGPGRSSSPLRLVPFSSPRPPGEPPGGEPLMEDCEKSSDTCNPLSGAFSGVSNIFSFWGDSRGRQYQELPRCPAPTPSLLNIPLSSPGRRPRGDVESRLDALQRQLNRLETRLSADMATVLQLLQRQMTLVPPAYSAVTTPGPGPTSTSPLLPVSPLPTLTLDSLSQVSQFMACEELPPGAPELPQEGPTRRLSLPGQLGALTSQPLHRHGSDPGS

Structure (SMILES)	hERG current change (%, negative = inhibition) at 1uM
COc1ccc(N2CCN(C(=O)c3cccc(Br)c3)CC2)c([N+](=O)[O-])c1	-85.9%
O=C1CCN(CCc2ccccc2)CCN1[C@H](COc1ccccc1)c1ccccc1	-82.8%
CCCOc1ccc(C2C(C(=O)c3ccc(C)o3)=C(O)C(=O)N2Cc2ccco2)cc1OCC (centres unmarked)	14.9%
O=[N+]([O-])c1cccc(N(CC(O)CN2CCCCC2)S(=O)(=O)c2ccccc2)c1 (centres unmarked)	-24.2%
CCOc1cc(/C=N/NC(=O)c2cccnc2)ccc1OCC(N)=O	10.8%
S=C(NCc1ccncc1)Nc1ccccc1	7.34%
Cc1ccc(C(=O)C(C)OC(=O)c2ccccc2[N+](=O)[O-])cc1 (centres unmarked)	8%
CCOc1cc(N2CCOCC2)c(OCC)cc1NCC(=O)N1CCN(Cc2ccccc2)CC1.Cl	9.92%
c1ccc(CN2CCC(Nc3nc(-c4cccnc4)nc4ccccc34)CC2)cc1	-74.6%
Cc1ccc(OCC(O)CN2CCc3ccccc3C2)c(C)c1.Cl (centres unmarked)	-42.6%
OC(COc1ccc2c(c1)CCC2)CN1CCN(c2ccccc2F)CC1 (centres unmarked)	5.87%
Cc1ccc(NC(=O)CSc2nnc(-c3ccoc3C)n2CCCN(C)C)cc1Cl	-70.2%
O=C(O)CCC(=O)NNC(=O)c1cccs1	15.5%
C/C(CC(=O)Nc1ccc(N(C)C)cc1)=N\NC(=O)c1ccc(C(C)(C)C)cc1	15.5%
CC(C)CCC(CCNCc1ccccn1)c1ccc2c(c1)OCO2.Cl (centres unmarked)	-79.1%
COc1cccc(CN(C)CC(=O)NCc2ccccc2Cl)c1OC	10.6%
CCCCCCCCCCOC(=O)Cn1c(COc2ccccc2)[n+](C)c2ccccc21.[Cl-]	-46.5%
COc1cc(C)ccc1OCCCOc1ccccc1Br	12.3%
COc1cccc(C(=O)C2CCCN(Cc3cccc(C)n3)C2)c1 (centres unmarked)	-30.1%

Structure (SMILES)	hERG current change (%, negative = inhibition) at 1uM
CCCN(CCC)CC(O)CN(c1ccccc1)S(=O)(=O)c1ccc(C)cc1 (centres unmarked)	-88.6%
COc1ccc(CCn2c(=N)c(C(=O)N3CCN(C)CC3)cc3c(=O)n4ccccc4nc32)cc1	-2.76%
Cc1oc(-c2ccc(Cl)cc2)nc1CN1CCCC(C(=O)NCc2cccnc2)C1 (centres unmarked)	-43.6%
COc1ccc(C(=O)N2CCN(Cc3ccccc3[N+](=O)[O-])CC2)cc1.O=C(O)C(=O)O	-20.9%
CCOc1ccccc1N1CCN(C(=O)CCCN2C(=O)c3cccc4cccc(c34)C2=O)CC1	2.15%
C/C(=N\O)C(C)(C)Nc1ccc(Cl)cc1	10.9%
Cl.O=C(NCCN1CCOCC1)c1ccc(Cl)c(S(=O)(=O)N2CCCCCC2)c1	-10.3%
Nc1nc(CSc2nnnn2-c2ccc(Cl)cc2)nc(N2CCOCC2)n1	11.5%
CC(C)Cc1ccc(C(C)C(=N)N)cc1.Cl (centres unmarked)	10.2%
CCn1c2nc(SCCN3CCOCC3)nnc2c2cc(C)cc(C)c21	-69.2%
CC1CN(S(=O)(=O)c2cccc(C(=O)Nc3ccc4c(c3)CCC4)c2)CC(C)O1 (centres unmarked)	1.39%
CC(=O)Nc1ccc(S(=O)(=O)NCC(=O)OCC(=O)N2CCc3ccccc32)cc1	2.85%
CN(C)CCCOC(=O)c1ccc(Br)cc1	-6.15%
Cc1ccccc1NC(=O)CSC(N)=O	24%
O=C(CN1CCCC1)Nc1ccc(F)cc1	16.6%
CCN1CCN(c2nc(-c3cccnc3)nc3ccccc23)CC1.Cl	-18.4%
CCCC1CC(C)(c2csc(Nc3ccc(OCC)cc3)n2)OC1=O (centres unmarked)	-0.99%
CC(=O)c1ccc(NC(=O)Cc2ccsc2)cc1	14.1%
COC(=O)[C@@H]1[C@H]2C[C@H]3c4[nH]c5ccccc5c4CCN3C[C@@H]2CC[C@@H]1O	-21.3%

Structure (SMILES)	hERG current change (%, negative = inhibition) at 1uM
CCOc1ccc2c(c1)sc(N)[n+]2Cc1cc(C)cc2cccnc12.[Br-]	-56.2%
c1cnc2ccc(C(c3nnnn3C3CCCCC3)N3CCN4CCCC4C3)cc2c1 (centres unmarked)	-96.9%
COCCCNC(=S)NC1CC2CCCC(C1)N2Cc1cccs1 (centres unmarked)	1.43%
COc1cccc(CCNC(=O)c2ccc(C#N)cc2)c1	8.19%
O=C(NCC1CCCN(Cc2cccc(OCCO)c2)C1)c1ccc(F)cc1 (centres unmarked)	2.83%
COc1ccc(N2CCN(C(=O)CC34CC5CC(CC(C5)C3)C4)CC2)c([N+](=O)[O-])c1	10.3%
CN1CCN(c2ccc([N+](=O)[O-])cc2C(=O)Nc2ccccc2)CC1	-59.8%
Cc1nonc1OCCN1CCN(c2ccc([N+](=O)[O-])cc2)CC1	-100%
O=C(NCCCN1CCCC1)Nc1ccccc1[N+](=O)[O-]	14.8%
CCOC(=O)C1CCN(Cc2cn[nH]c2-c2ccc(C)cc2)CC1	-23.6%
CN(C(=O)COC(=O)/C=C/c1ccc2ccccc2n1)C1CCS(=O)(=O)C1 (centres unmarked)	12.9%
O=C(Nc1ccc(N2CCN(C(=O)c3ccco3)CC2)cc1)c1cc(Br)ccc1Cl	8.3%
C=CCS/C(N)=N\N=C\c1c(O)ccc2ccccc12	13.3%
COc1ccccc1C(=O)Nc1ccnn1C1CCN(Cc2cn(C)c3ccccc23)CC1	-74.9%
COc1ccc2occ(C(=O)c3coc4ccc(O)c(CN(C)C)c34)c2c1.Cl	-29.5%
COc1ccc(C(=O)N2CCN(Cc3ccccc3)CC2)cc1[N+](=O)[O-]	-22.3%
O=C1C2CCCN2C(=O)N1CCCCN1CCN(c2ccc(F)cc2)CC1 (centres unmarked)	-10%
Cc1cc(C)cc(N(C(=O)c2csnn2)C(C(=O)NC2CCCCC2)c2ccccn2)c1 (centres unmarked)	11.5%
